Reference: PubChem BioAssay AID1159580 (chemical genetic matrix, 2015)
“And” between values parts separate entries of the source, which are not always exact repeats. Identical values can stand only once. The whole screen tested about 5,500 compounds, of which about 2,000 (36%) were called active. Not shown: some 18% with an inconclusive outcome. Rule as the data show it: active = normalized growth mostly below about 0.91 (no sharp cut-off); inconclusive = no clear call, values can overlap the other calls; inactive = mostly above about 0.92. This is one part of the list.

Assay: chemical genetic growth profiling, strain panel (AID 1159580);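 also: tested at 20 µM; growth read once vehicle control cultures reached saturation at 30 °C; 1 = growth at the plate median or of vehicle wells; lower values mean less growth of the strain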
Details: S. cerevisiae deletion strains, growth OD

Measured: normalized growth

O=C(O)CCCc1ccc(N(CCCl)CCCl)cc1
inactive: locus YAL021C, strain ccr4, stronger effect = lower value 0.929 | locus YAL026C, strain drs2, stronger effect = lower value 0.965 | locus YAL030W, strain snc1, stronger effect = lower value 0.971 | locus YAL040C, strain CLN3, stronger effect = lower value 1.1 | locus YBL061C, strain skt5, stronger effect = lower value 0.985 | locus YBR009C, strain hhf1, stronger effect = lower value 1 | locus YBR021W, strain FUR4, stronger effect = lower value 1.01 | locus YBR023C, strain chs3, stronger effect = lower value 0.957 | locus YBR171W, strain sec66, stronger effect = lower value 0.983 | locus YBR229C, strain ROT2, stronger effect = lower value 0.95 | locus YBR231C, strain swc5, stronger effect = lower value 0.997 | locus YBR279W, strain paf1, stronger effect = lower value 0.955 | locus YCL011C, strain gbp2, stronger effect = lower value 0.959 | locus YCL016C, strain dcc1, stronger effect = lower value 0.931 | locus YCL029C, strain bik1, stronger effect = lower value 0.989 | locus YCL061C, strain MRC1, stronger effect = lower value 0.986 | locus YCL069W, strain vba3, stronger effect = lower value 0.977 | locus YCR088W, strain abp1, stronger effect = lower value 0.984 | locus YDL005C, strain med2, stronger effect = lower value 0.997 | locus YDL035C, strain GPR1, stronger effect = lower value 0.974 | locus YDL040C, strain nat1, stronger effect = lower value 0.979 | locus YDL074C, strain BRE1, stronger effect = lower value 1 | locus YDL101C, strain DUN1, stronger effect = lower value 0.986 | locus YDL185W, strain tfp1, stronger effect = lower value 0.973 | locus YDL192W, strain arf1, stronger effect = lower value 0.984 | locus YDR001C, strain nth1, stronger effect = lower value 0.973 | locus YDR069C, strain doa4, stronger effect = lower value 0.955 | locus YDR101C, strain arx1, stronger effect = lower value 0.991 | locus YDR137W, strain rgp1, stronger effect = lower value 0.943 | locus YDR150W, strain NUM1, stronger effect = lower value 0.989 | locus YDR159W, strain sac3, stronger effect = lower value 1.01 | locus YDR162C, strain NBP2, stronger effect = lower value 0.947 | locus YDR195W, strain ref2 0.959 | locus YDR297W, strain sur2, stronger effect = lower value 0.986 | locus YDR318W, strain mcm21, stronger effect = lower value 0.999 | locus YDR334W, strain swr1, stronger effect = lower value 0.969 | locus YDR335W, strain msn5, stronger effect = lower value 0.967 | locus YDR363W, strain ESC2, stronger effect = lower value 1 | locus YDR388W, stronger effect = lower value 0.985 | locus YDR392W, strain spt3, stronger effect = lower value 0.881 | locus YDR502C, strain sam2, stronger effect = lower value 1 | locus YEL003W, strain gim4, stronger effect = lower value 0.988 | locus YEL037C, strain rad23, stronger effect = lower value 0.97 | locus YEL061C, strain CIN8 (second series), stronger effect = lower value 0.966 | locus YEL061C, strain CIN8, stronger effect = lower value 0.991 | locus YER002W, strain NOP16, stronger effect = lower value 1.02 | locus YER015W, strain faa2, stronger effect = lower value 0.973 | locus YER016W, strain bim1, stronger effect = lower value 0.986 | locus YER110C, stronger effect = lower value 0.983 | locus YER111C, strain swi4, stronger effect = lower value 0.978 | locus YER155C, strain BEM2 (second series), stronger effect = lower value 1.01 | locus YER155C, strain BEM2, stronger effect = lower value 0.991 | locus YER167W, strain BCK2, stronger effect = lower value 0.99 | locus YFR010W, strain ubp6, stronger effect = lower value 1 | locus YGL078C, strain dbp3, stronger effect = lower value 0.952 | locus YGL086W, strain mad1, stronger effect = lower value 0.932 | locus YGL167C, strain pmr1, stronger effect = lower value 0.978 | locus YGL173C, strain kem1, stronger effect = lower value 0.999 | locus YGL227W, strain vid30, stronger effect = lower value 0.955 | locus YGL240W, strain doc1, stronger effect = lower value 0.97 | locus YGL248W, strain PDE1, stronger effect = lower value 1 | locus YGL253W, strain hxk2, stronger effect = lower value 0.925 | locus YGR135W, strain pre9, stronger effect = lower value 1.04 | locus YGR252W, strain gcn5, stronger effect = lower value 1.07 | locus YHR013C, strain ard1, stronger effect = lower value 0.956 | locus YHR027C, strain rpn1, stronger effect = lower value 0.977 | locus YHR030C, strain SLT2, stronger effect = lower value 0.982 and 0.856 | locus YHR079C, strain IRE1 (second series), stronger effect = lower value 0.996 | locus YHR079C, strain IRE1, stronger effect = lower value 0.876 | locus YHR094C, strain hxt1, stronger effect = lower value 0.983 | locus YHR129C, strain ARP1, stronger effect = lower value 0.988 | locus YHR142W, strain chs7, stronger effect = lower value 0.949 | locus YHR200W, strain rpn10, stronger effect = lower value 0.981 | locus YIL066C, strain RNR3, stronger effect = lower value 0.967 | locus YIL073C, strain SPO22, stronger effect = lower value 1.02 | locus YIL125W, strain kgd1, stronger effect = lower value 0.95 | locus YIR030C, strain dcg1, stronger effect = lower value 0.983 | locus YJL092W, strain hpr5, stronger effect = lower value 0.967 | locus YJL095W, strain BCK1 (second series), stronger effect = lower value 0.974 | locus YJL095W, strain BCK1, stronger effect = lower value 1.06 and 0.888 | locus YJL115W, strain asf1, stronger effect = lower value 0.952 | locus YJL129C, strain trk1, stronger effect = lower value 0.927 | locus YJL134W, strain LCB3, stronger effect = lower value 0.983 | locus YJL154C, strain vps35, stronger effect = lower value 0.972 | locus YJL164C, strain tpk1, stronger effect = lower value 0.988 | locus YJL166W, strain qcr8, stronger effect = lower value 1 | locus YJL168C, strain set2, stronger effect = lower value 0.984 | locus YJL187C, strain SWE1 (second series), stronger effect = lower value 1 | locus YJR043C, strain POL32, stronger effect = lower value 0.963 | locus YJR066W, strain TOR1, stronger effect = lower value 0.967 | locus YJR075W, strain HOC1, stronger effect = lower value 1.02 and 0.993
